Measurements as given in PubChem BioAssay AID1159580 (chemical genetic matrix, 2015).
Several values for one entry are separate records, joined by “and”; a condition that tells them apart may be missing. Identical values can stand only once. Among all 5,500 compounds or so, about 2,000 (36%) were called active. Inconclusive results (about 18%) are left out. Rule as the data show it: active = normalized growth mostly below about 0.91 (no sharp cut-off); inconclusive = no clear call, values can overlap the other calls; inactive = mostly above about 0.92. The list shows a part of the results.

Test: chemical genetic growth profiling, strain panel (AID 1159580);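 also: tested at 20 µM; growth read once vehicle control cultures reached saturation at 30 °C; 1 = growth at the plate median or of vehicle wells; lower values mean less growth of the strain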
Conditions: S. cerevisiae deletion strains, growth OD
[1] = locus YGR078C, strain PAC10, hits give low values
[2] = locus YNL153C, strain GIM3, hits give low values

Measured: normalized growth

Cn1c(=O)c2[nH]c(-c3ccc(S(=O)(=O)O)cc3)nc2n(C)c1=O
inactive: locus YAL040C, strain CLN3, hits give low values 1.01 | locus YCL061C, strain MRC1 (second series), hits give low values 1.01 | locus YER002W, strain NOP16, hits give low values 1.01 | [1] 1.01 | [2] 1.03 | locus YNL175C, strain NOP13, hits give low values 1.01 | locus YNL197C, strain WHI3, hits give low values 0.993 | locus YNL224C, strain SQS1, hits give low values 1 | locus YOR083W, strain WHI5 (second series), hits give low values 0.98 | locus YPL055C, strain LGE1, hits give low values 1 | locus YPL241C, strain CIN2, hits give low values 1.02

COC(=O)CC1C(C)(C)C(OC(C)=O)[C@@H]2[C@@H](OC(C)=O)[C@]34O[C@@]2(O)[C@]1(C)C3CC[C@]1(C)C4=CC(=O)O[C@H]1c1ccoc1 (stereo not given in full)
inactive: locus YAL013W, strain DEP1, hits give low values 1.02 | locus YAL021C, strain ccr4, hits give low values 1.03 | locus YAL026C, strain drs2, hits give low values 0.991 | locus YAL030W, strain snc1, hits give low values 1.01 | locus YBL061C, strain skt5, hits give low values 0.998 | locus YBR009C, strain hhf1, hits give low values 1.03 | locus YBR021W, strain FUR4, hits give low values 1.04 | locus YBR023C, strain chs3, hits give low values 1.01 | locus YBR171W, strain sec66, hits give low values 1 | locus YBR229C, strain ROT2, hits give low values 0.96 | locus YBR231C, strain swc5, hits give low values 1.01 | locus YBR279W, strain paf1, hits give low values 1.01 | locus YCL011C, strain gbp2, hits give low values 1.01 | locus YCL016C, strain dcc1, hits give low values 1.02 | locus YCL029C, strain bik1, hits give low values 1.02 | locus YCL061C, strain MRC1, hits give low values 1.01 | locus YCL069W, strain vba3, hits give low values 1.01 | locus YCR088W, strain abp1, hits give low values 1.01 | locus YDL005C, strain med2, hits give low values 0.991 | locus YDL035C, strain GPR1, hits give low values 0.98 | locus YDL040C, strain nat1, hits give low values 1.02 | locus YDL074C, strain BRE1, hits give low values 1.03 | locus YDL101C, strain DUN1, hits give low values 1.02 | locus YDL134C, strain PPH21, hits give low values 1.05 | locus YDL185W, strain tfp1, hits give low values 0.977 | locus YDL192W, strain arf1, hits give low values 0.983 | locus YDR001C, strain nth1, hits give low values 1.01 | locus YDR069C, strain doa4, hits give low values 1.02 | locus YDR101C, strain arx1, hits give low values 0.975 | locus YDR137W, strain rgp1, hits give low values 0.93 | locus YDR150W, strain NUM1, hits give low values 1.01 | locus YDR159W, strain sac3, hits give low values 1 | locus YDR162C, strain NBP2, hits give low values 1 | locus YDR195W, strain ref2 1.01 | locus YDR297W, strain sur2, hits give low values 1.02 | locus YDR318W, strain mcm21, hits give low values 0.997 | locus YDR334W, strain swr1, hits give low values 1.01 | locus YDR335W, strain msn5, hits give low values 1.01 | locus YDR388W, hits give low values 1.02 | locus YDR392W, strain spt3, hits give low values 1.07 | locus YDR502C, strain sam2, hits give low values 1.03 | locus YEL003W, strain gim4, hits give low values 1.01 | locus YEL037C, strain rad23, hits give low values 1 | locus YEL061C, strain CIN8 (second series), hits give low values 1 | locus YEL061C, strain CIN8, hits give low values 1 | locus YER015W, strain faa2, hits give low values 1.01 | locus YER016W, strain bim1, hits give low values 1.01 | locus YER110C, hits give low values 0.998 | locus YER111C, strain swi4, hits give low values 0.988 | locus YER155C, strain BEM2 (second series), hits give low values 1.05 | locus YER155C, strain BEM2, hits give low values 1.01 | locus YER167W, strain BCK2, hits give low values 0.991 | locus YFR010W, strain ubp6, hits give low values 1 | locus YGL078C, strain dbp3, hits give low values 1.01 | locus YGL086W, strain mad1, hits give low values 1.02 | locus YGL167C, strain pmr1, hits give low values 1.01 | locus YGL173C, strain kem1, hits give low values 1 | locus YGL227W, strain vid30, hits give low values 1 | locus YGL240W, strain doc1, hits give low values 1.01 | locus YGL248W, strain PDE1, hits give low values 1.03 | locus YGL253W, strain hxk2, hits give low values 0.953 | [1] 1.05 | locus YGR135W, strain pre9, hits give low values 1.08 | locus YGR252W, strain gcn5, hits give low values 1.09 | locus YHR013C, strain ard1, hits give low values 1.02 | locus YHR027C, strain rpn1, hits give low values 1.01 | locus YHR030C, strain SLT2, hits give low values 1.03 | locus YHR079C, strain IRE1 (second series), hits give low values 0.989 | locus YHR079C, strain IRE1, hits give low values 1.04 | locus YHR094C, strain hxt1, hits give low values 1 | locus YHR129C, strain ARP1, hits give low values 1.02 | locus YHR142W, strain chs7, hits give low values 0.983 | locus YHR200W, strain rpn10, hits give low values 1.03 | locus YIL066C, strain RNR3, hits give low values 0.979 | locus YIL073C, strain SPO22, hits give low values 0.988 | locus YIL125W, strain kgd1, hits give low values 0.991 | locus YIR030C, strain dcg1, hits give low values 0.996 | locus YJL092W, strain hpr5, hits give low values 1.01 | locus YJL095W, strain BCK1 (second series), hits give low values 0.999 | locus YJL095W, strain BCK1, hits give low values 1.07 and 1.02 | locus YJL115W, strain asf1, hits give low values 0.998 | locus YJL129C, strain trk1, hits give low values 0.984 | locus YJL134W, strain LCB3, hits give low values 0.996 | locus YJL154C, strain vps35, hits give low values 1.02 | locus YJL164C, strain tpk1, hits give low values 1 | locus YJL166W, strain qcr8, hits give low values 1.01 | locus YJL168C, strain set2, hits give low values 1.02 | locus YJL187C, strain SWE1 (second series), hits give low values 1.04 | locus YJR066W, strain TOR1, hits give low values 0.963 | locus YKL009W, strain mrt4, hits give low values 0.921 | locus YKL068W, hits give low values 0.99 | locus YKL085W, strain MDH1 (second series), hits give low values 1.01 | locus YKL085W, strain MDH1, hits give low values 1.01 | locus YKL160W, strain elf1, hits give low values 1.01 | locus YKL190W, strain CNB1, hits give low values 1 | locus YKR001C, strain vps1, hits give low values 0.978 | locus YKR026C, strain gcn3, hits give low values 1.01 | locus YKR091W, strain srl3, hits give low values 1.01 | locus YLL001W, strain dnm1, hits give low values 1 | locus YLL026W, hits give low values 0.999 | locus YLL041C, strain sdh2, hits give low values 0.998 | locus YLR027C, strain aat2, hits give low values 1.01 | locus YLR039C, strain RIC1, hits give low values 0.934 | locus YLR058C, strain SHM2, hits give low values 0.988 | locus YLR102C, strain apc9, hits give low values 1.01 | locus YLR113W, strain HOG1, hits give low values 0.998 | locus YLR221C, strain rsa3, hits give low values 1.03 | locus YLR258W, strain gsy2, hits give low values 1 | locus YLR262C, strain YPT6 (second series), hits give low values 0.963 | locus YLR262C, strain YPT6, hits give low values 0.899 | locus YLR268W, strain sec22, hits give low values 0.983 | locus YLR320W, strain mms22, hits give low values 1.01 | locus YLR330W, strain CHS5, hits give low values 1.01 | locus YLR342W, strain FKS1 (second series), hits give low values 1.06 | locus YLR342W, strain FKS1, hits give low values 1.01 | locus YLR357W, strain rsc2, hits give low values 1.06 | locus YLR370C, strain arc18, hits give low values 1.03 | locus YLR371W, strain rom2, hits give low values 1.01 | locus YLR384C, strain iki3, hits give low values 0.99 | locus YLR418C, strain cdc73, hits give low values 1.07 | locus YML016C, strain PPZ1, hits give low values 1.01 | locus YML032C, strain rad52, hits give low values 0.991 | locus YML120C, strain ndi1, hits give low values 1.03 | locus YML124C, strain tub3, hits give low values 0.997 | locus YMR058W, strain fet3, hits give low values 1.01 | locus YMR078C, strain ctf18, hits give low values 0.998 | locus YMR125W, strain sto1, hits give low values 1.02 | locus YMR129W, hits give low values 0.996 | locus YMR205C, strain PFK2, hits give low values 1.02 | locus YMR223W, strain ubp8, hits give low values 1.03 | locus YMR231W, strain pep5, hits give low values 0.994 | locus YMR307W, strain GAS1, hits give low values 1.02 | locus YNL067W, strain RPL9B, hits give low values 1.05 | locus YNL071W, strain lat1, hits give low values 1.01 | locus YNL128W, strain TEP1, hits give low values 0.97 | [2] 1.05 | locus YNL183C, strain NPR1, hits give low values 0.978 | locus YNL209W, strain ssb2, hits give low values 1.02 | locus YNL233W, strain BNI4, hits give low values 1.08 | locus YNL248C, strain rpa49, hits give low values 0.999 | locus YNL250W, strain rad50, hits give low values 1 | locus YNL271C, strain bni1, hits give low values 1 | locus YNL298W, strain CLA4, hits give low values 1.01 | locus YNL307C, strain MCK1, hits give low values 1.01 | locus YNL322C, strain KRE1 (second series), hits give low values 1.01 | locus YNR049C, strain mso1, hits give low values 1.01 | locus YNR052C, strain pop2, hits give low values 1.06 | locus YOL012C, strain htz1 1.16 | locus YOL147C, strain pex11, hits give low values 1 | locus YOR001W, strain rrp6, hits give low values 1.02 | locus YOR061W, strain CKA2, hits give low values 0.946 | locus YOR069W, strain VPS5, hits give low values 1.01 | locus YOR070C, strain gyp1, hits give low values 1.01 | locus YOR080W, strain dia2, hits give low values 1 | locus YOR083W, strain WHI5, hits give low values 1.01 | locus YOR106W, strain vam3, hits give low values 1.02 | locus YOR136W, strain idh2, hits give low values 1.02 | locus YOR144C, strain elg1, hits give low values 1 | locus YOR184W, strain ser1, hits give low values 0.957 | locus YOR231W, strain MKK1, hits give low values 0.995 | locus YOR265W, strain rbl2, hits give low values 1 | locus YOR270C, strain vph1, hits give low values 0.806 | locus YOR290C, strain snf2, hits give low values 1.01 | locus YOR316C, strain cot1, hits give low values 1.01 | locus YPL051W, strain arl3, hits give low values 1.02 | locus YPL078C, strain atp4, hits give low values 1 | locus YPL106C, strain sse1, hits give low values 1.06 | locus YPL240C, strain hsp82, hits give low values 1.01 | locus YPL256C, strain CLN2, hits give low values 1.04 | locus YPR119W, strain clb2, hits give low values 1 | locus YPR141C, strain kar3, hits give low values 0.979 | locus YPR163C, strain tif3, hits give low values 1.01 | locus YPR167C, strain met16, hits give low values 1.01 | strain wtn01, hits give low values 0.982
